Assay results from PubChem BioAssay (NCATS).
Records with an inconclusive call do not appear. Where a call stands in place of a potency, no number is given. Activity calls are given as the source filed them. Calls come from the whole dose curve; as a rule, active = well fitted inhibition curve with a large enough effect; inconclusive = small, poorly fitted or top-dose-only effect; inactive = flat fitted curve, though single readings scatter.

How the values were obtained:
Assay in all cases: qHTS profiling for inhibitors of Plasmodium falciparum proliferation (AID 504749); note: nearly all actives have a fitted effect of over 60% in size
Details in all cases: P. falciparum in erythrocytes, SYBR Green DNA, 72 h; series mostly up to 28.7 µM
CP191 = system: CP191
Summary of the method: (§1)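 Three-day growth assay of blood-stage parasites in erythrocytes (0.3% parasitemia, 2.5% hematocrit) at 37 C, 5% CO2, quantified by SYBR Green DNA staining after overnight detergent lysis.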

CP192 = system: CP192
Summary of the method: as §1

CP194 = system: CP194
Summary of the method: as §1

CP201 = system: CP201
Summary of the method: as §1

CP211 = system: CP211
Summary of the method: as §1

CP215 = system: CP215
Summary of the method: as §1

CP217 = system: CP217
Summary of the method: as §1

CP237 = system: CP237
Summary of the method: as §1

CP238 = system: CP238
Summary of the method: as §1

CP203 = system: CP203
Summary of the method: as §1
Potency is the fitted concentration of half-maximal effect.

O=c1cc[nH]c(=O)[nH]1
Potency (CP191): inactive
Potency (CP192): inactive
Potency (CP194): inactive
Potency (CP201): inactive
Potency (CP211): inactive
Potency (CP215): inactive
Potency (CP217): inactive
Potency (CP237): inactive
Potency (CP238): inactive

[Cl][In]([Cl])[Cl]
Potency (CP192): inactive
Potency (CP194): inactive
Potency (CP201): inactive
Potency (CP203): inactive
Potency (CP211): inactive
Potency (CP238): inactive

CN(C)CCCN1c2ccccc2Sc2ccc(Cl)cc21
Potency (CP201): inactive
Potency (CP215): 15.1 µM (active)

C[C@]12C[C@H](O)[C@H]3[C@@H](CCC4=CC(=O)CC[C@@]43C)[C@@H]1CC[C@@H]2C(=O)CO
Potency (CP192): inactive
Potency (CP194): inactive
Potency (CP201): inactive
Potency (CP203): inactive
Potency (CP211): inactive
Potency (CP215): inactive
Potency (CP237): inactive

CNCCCC1c2ccccc2C=Cc2ccccc21
Potency (CP192): inactive
Potency (CP201): inactive
Potency (CP211): inactive
Potency (CP237): inactive

CC(CN1c2ccccc2Sc2ccccc21)N(C)C (stereo not drawn)
Potency (CP191): inactive
Potency (CP192): inactive
Potency (CP194): inactive
Potency (CP201): inactive
Potency (CP211): inactive
Potency (CP217): inactive
Potency (CP238): inactive

CC(C)(C)C(=O)C(Oc1ccc(Cl)cc1)n1ccnc1 (stereo not drawn)
Potency (CP203): 13.5 µM (active)
Potency (CP217): 10 µM (active)
Potency (CP237): 7.08 µM (active)

CNCCC(Oc1ccc(C(F)(F)F)cc1)c1ccccc1 (stereo not drawn)
Potency (CP192): inactive
Potency (CP201): inactive
Potency (CP211): inactive
Potency (CP217): inactive
Potency (CP237): inactive
